DT40 TDP1 no CPT = qHTS for Inhibitors of human tyrosyl-DNA phosphodiesterase 1 (TDP1): qHTS in cells in absence of CPT; DT40 Tdp1-/- hTDP1 cells, no CPT, ATP luminescence, 48 h; Potency, µM (highest dose often 46.2 µM), inactives show at the highest dose activity change, negative = growth inhibition, actives largely listed as inhibitors; 15% of 420,000 active; AID 686978, 2013; further: potency means the concentration at half of the fitted maximal effect; nearly all actives have a fitted effect of over 55% in size
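Luminescent ATP content (CellTiter-Glo) served as the growth readout. Knockout chicken DT40 cells expressing human TDP1 were exposed to compounds without camptothecin for a minimum 48 hr at 37 °C.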
DT40 TDP1 CPT = DT40-hTDP1 cell growth loss with CPT; chicken DT40 Tdp1-/-;hTDP1 cells + 20 nM CPT, ATP luminescence, 48 h; Potency, µM (doses to about 46.2 µM), inactives show at the highest dose activity change, negative = growth inhibition, actives largely listed as inhibitors; 12% of 420,000 active; AID 686979; further: potency means the concentration at half of the fitted maximal effect; nearly all actives have a fitted effect of over 55% in size
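Chicken DT40 Tdp1-/- cells complemented with human TDP1, 400 cells/well, exposed to compounds plus 20 nM camptothecin for at least 48 h at 37 C; viability read as ATP content by CellTiter-Glo luminescence.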
IL-1B inflam inh = blocks inflammasome-driven IL-1 beta release | THP-1 LPS/ATP IL-1B secretion, AlphaLISA, 16 h; stronger effect = lower value | 4.7% of 360,000 active | activity change, % at 57.5 µM | AID 743279; in the data active means activity change below about -50%; inconclusive means mostly about -30% to -49%
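THP-1 cells pretreated 1 hr with compounds (up to 57.5 uM final), then stimulated with LPS (250 ng/mL final) plus ATP (1.25 mM final); secreted IL-1B measured by AlphaLISA after 16 hr, decreased signal indicating inhibition.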
Giardia killer = kills Giardia lamblia | activity change, % at 7.66 µM, hits read low | 0.15% of 340,000 active | AID 540267 | Giardia lamblia trophozoite viability; in the data active means activity change below about -80%; inconclusive means between about -30% and that limit;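 further: parasites exposed to compound for two days anaerobically before the ATP read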
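Giardia lamblia trophozoites (100 cells/well) were incubated with compounds for 48 h at 37 deg C under anaerobic conditions. Viability was read as ATP content by one-step luminescence after 15-30 min at room temperature.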
ELG1 DNA repair = inhibitors of ELG1-dependent DNA repair in HEK293T cells; HEK293T ELG1-luciferase reporter, luminescence, 16 h; DNA damage induced by 5-fluorouridine; Potency, µM (top dose mostly 46.1 µM), inactives show top-dose activity change, negative = inhibition, hits mostly inhibitors; 2.3% of 330,000 active; AID 504467; further: potency means the concentration at half of the fitted maximal effect; nearly all actives have a fitted effect of over 55% in size
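Cells (2,000 per well) received 5-fluorouridine plus test compound or DMSO and were incubated 16 hr at 37 °C, 5% CO2. Luciferase activity was read by luminescence 30 min after ONE-Glo addition; signal suppression marked inhibition of damage-induced ELG1 function.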
TDP1 inh = inhibitors of human tyrosyl-DNA phosphodiesterase TDP1; Q9NUW8; recombinant TDP1, AlphaScreen DNA substrate cleavage; Potency, µM (highest dose often 130 µM), without a hit: top-dose activity change, negative = inhibition, most hits filed as inhibitors; 0.28% of 350,000 active; AID 485290; further: potency means the concentration at half of the fitted maximal effect; nearly all actives have a fitted effect of over 40% in size
Target sequence (Q9NUW8 whole entry, looked up): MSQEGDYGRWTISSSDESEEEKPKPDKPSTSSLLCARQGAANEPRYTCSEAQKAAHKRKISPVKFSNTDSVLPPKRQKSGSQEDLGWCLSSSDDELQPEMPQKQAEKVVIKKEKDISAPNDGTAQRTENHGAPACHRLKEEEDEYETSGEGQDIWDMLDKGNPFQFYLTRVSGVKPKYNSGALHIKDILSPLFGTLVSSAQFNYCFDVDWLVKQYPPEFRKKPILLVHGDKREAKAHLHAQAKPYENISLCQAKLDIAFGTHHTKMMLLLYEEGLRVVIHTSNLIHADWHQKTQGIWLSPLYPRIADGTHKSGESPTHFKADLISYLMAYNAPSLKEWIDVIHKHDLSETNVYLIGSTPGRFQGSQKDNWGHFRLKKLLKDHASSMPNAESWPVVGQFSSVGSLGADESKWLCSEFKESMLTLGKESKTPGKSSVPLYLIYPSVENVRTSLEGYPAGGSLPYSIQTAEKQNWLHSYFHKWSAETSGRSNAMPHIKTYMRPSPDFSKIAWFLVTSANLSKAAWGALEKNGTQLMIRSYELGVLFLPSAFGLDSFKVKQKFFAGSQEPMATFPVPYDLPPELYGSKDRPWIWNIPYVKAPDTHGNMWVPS
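Here, a 5' biotin and 3' phosphotyrosine-FITC DNA oligonucleotide reports Tdp1 activity: intact substrate bridges AlphaScreen beads, while cleavage leaves a 3' phosphate and drops signal. All incubations at room temperature.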
Numbers without * were called inactive; ? = inconclusive; / = not tested or not shown; [ ] = dose if it differs, or a comment. This is a sample that favours compounds with a hit; in the whole collection about 19% have one here. Unless noted, the call rests on the fitted dose curve; in most records, active means well fitted curve in the direction sought with a large enough effect; inconclusive means small, poorly fitted or top-dose-only effect, or another doubt; inactive means no such curve, though single readings can be large; an effect the other way counts as inactive or inconclusive. On the % scale 0 is the no-effect control and ±100 the full control effect.

SMILES	DT40 TDP1 no CPT	DT40 TDP1 CPT	IL-1B inflam inh	Giardia killer	ELG1 DNA repair	TDP1 inh
CCN(CC(=O)NCc1cccs1)C(=O)c1ccc(C)o1	-8%	-10%	-2	15	5%	-3%
COc1ccc(C(=O)NC(Nc2ccc(C)cc2)C(Cl)(Cl)Cl)cc1 (configuration not stated)	18µM*	21µM*	-72*	26	5%	1%
CC1Cc2nc(SCC(=O)Nc3ccc4c(c3)OCO4)n(-c3ccc(F)cc3)c(=O)c2S1 (configuration not stated)	?	-24%	-23	-4	-5%	/
CCc1nc2ccc(C(=O)NCc3cccs3)cn2c1N(CC)CCOC	?	?	-1	/	/	/
CCC(Sc1nc2cc3c(cc2c(=O)n1CCCCCC(=O)NCc1ccc2c(c1)OCO2)OCO3)C(=O)NCCCOC (configuration not stated)	-23%	-5%	/	/	/	5%
CN1/C(=C\C(=O)c2cccnc2)Sc2ccccc21	?	?	-6	-11	?	1%
Cc1ccc(C(=O)Cn2c(NCCO)nc3ccccc32)cc1	?	3%	-19	-5	7%	10%
CCOc1ccc(OCc2ccc(C(=O)NCc3ccncc3)o2)cc1	-30%	16µM*	?	0	0%	7%
Cc1ccc2[nH]c(C(=O)N3CCC(C(N)=O)CC3)cc2c1	15%	20%	13	12	?	/
CCOC(=O)c1ccc(NC(=O)Nc2nncs2)cc1	0.0065µM*	0.018µM*	29	/	/	/
O=C(COC(=O)c1c2c(nc3ccccc13)/C(=C\c1ccco1)CC2)NC1CCCC1	23µM*	16µM*	-13	0	/	/
COc1ccc(-c2nc(C(F)(F)F)c(OC)o2)cc1OC	?	?	?	-8	8%	3%
CSc1nnc2c3cc(F)ccc3n(Cc3ccccc3)c2n1	-10%	4%	-2	-10	-15%	6%
Cc1ccc(OCc2cc(C(=O)NC(C)Cc3cccc(C)n3)no2)cn1 (configuration not stated)	7.3µM*	13µM*	46	6	?	2%
COc1ccc(CN2C[C@@H](CO)O[C@@H](n3cnc4c(NCc5cc(OC)c(OC)c(OC)c5)ncnc43)C2)cc1	?	?	16	/	/	/
COC(=O)c1ccccc1NC(=O)CSc1nc2ccccc2nc1Cc1ccccc1OC	-4%	-18%	/	/	/	8%
COCCCNC(=O)c1ccc(CSc2nc3cccnc3n2Cc2ccc(OC)cc2)cc1	16µM*	23µM*	/	/	/	9%
CCCCCCCNC(=O)c1ccc(N2CCC3(CC2)OCCO3)c([N+](=O)[O-])c1	?	?	?	-14	18µM*	8%
CCOC(=O)c1oc2ccccc2c1NC(=O)c1cccc(OC)c1OC	18µM*	16µM*	19	-12	?	-3%
O=C(NNC(=O)C1CCN(S(=O)(=O)c2ccccc2)CC1)c1ccccc1O	26µM*	7.3µM*	136	-15	-13%	5%
CCOC(=O)c1c(C)[nH]c(C(=O)N/N=C/c2cccc(OC)c2)c1C	15µM*	?	33	-1	?	-1%
COCCNC(=S)N1CCC2CC1c1cc(-c3ccc4c(c3)OCO4)ccc12 (configuration not stated)	?	16µM*	68	/	/	/
CCOC(=O)C1CCN(C(c2cccc(F)c2)c2c(O)cc(C)n(Cc3ccco3)c2=O)CC1 (configuration not stated)	-10%	4%	/	/	/	8%
CSc1ccc(/C=C(/NC(=O)c2ccc(C)cc2)C(=O)Nc2cccc(C)c2)cc1	7.3µM*	7.3µM*	37	-9	16%	-5%
COc1ccc(O)c(C(=O)c2cc(C(=O)NCCc3ccccc3)c(=O)n(CCc3ccccc3)c2)c1	15µM*	18µM*	-14	8	?	3%
SMILES	DT40 TDP1 no CPT	DT40 TDP1 CPT	IL-1B inflam inh	Giardia killer	ELG1 DNA repair	TDP1 inh
Cc1nnc(N/N=C/c2c(Cl)cccc2Cl)n1N	-16%	-7%	-105*	1	0%	5%
COc1cccc(-c2cnc3c(NC=O)cc(-c4cccc(NC(C)=O)c4)cn23)c1	21µM*	18µM*	143	/	/	/
C#CC[N+]1(CC#Cc2ccc(C)cc2)CCCCC1	3.3µM*	2.3µM*	15	-11	-20%	3%
CCCN1C(=O)C(=O)N(CC(=O)N2c3ccccc3NC(=O)CC2C)C1=O (configuration not stated)	1%	3%	12	/	/	/
Cc1ccc(-c2nc(N3CCN(C)CC3)c3ccccc3n2)cc1	?	?	?	-1	-8%	/
CCCCC(=O)NNC(=S)NC(=O)CCC	?	?	-95*	-3	?	-1%
CCOc1ccc(-n2nc3ccc(NC(=O)COc4ccccc4C)cc3n2)cc1	18µM*	?	/	/	/	0%[12.3 µM]
CC(C)(C)CC(=O)NC(=S)NCc1ccco1	0%	-14%	0	-16	-5%	2%
O=C(Oc1c(Cl)cc(Cl)c2cccnc12)c1cccc([N+](=O)[O-])c1	3.3µM*	2.9µM*	46	-11	-17%	4%
COc1ccccc1CNC(=O)c1ccccc1OCc1ccc(F)cc1	?	?	14	4	-28%	-5%
CC(CN1CCCCC1)OC(=O)C(C)(c1ccccc1)c1ccccc1 (configuration not stated)	21µM*	?	-20	20	-12%	2%
CC(=O)Nc1ccc(S(=O)(=O)Nc2cc(-c3cn4ccccc4n3)ccc2C)cc1	21µM*	?	/	/	/	7%
Cc1ccc(C)c(NC(=O)CCC(=O)OC(C(=O)c2ccccc2)c2ccccc2)c1 (configuration not stated)	-1%	4%	7	2	14%	-3%
Cc1ccc(Nc2nc(N)nc(CCl)n2)cc1	?	16µM*	/	5	-23%	/
CCc1ccc(NC(=O)C2CCN(C(=O)N3CCOc4ccccc43)CC2)cc1	?	26µM*	-4	1	-15%	/
COc1ccc(N(CC(=O)NC2CCCCC2)C(=O)CCC(=O)Nc2nc(C)cs2)cc1	-28%	-9%	-2	0	-9%	-5%
O=C(c1cc2c(=O)oc3ccccc3c2s1)N1CCN(c2cccc(Cl)c2)CC1	1%	-20%	/	/	/	3%
O=C(NCc1ccccn1)c1c(-c2ccccc2)sc2ccccc12	?	23µM*	81	-1	-10%	-4%
Cc1oc(-c2cccc(Cl)c2)nc1CN1CCCC(C(=O)NCc2ccc(F)cc2)C1 (configuration not stated)	5.8µM*	5.8µM*	/	/	/	-1%

High-throughput results deposited in PubChem BioAssay by National Center for Advancing Translational Sciences (NCATS).
